These results are taken from publication PMC7819943, “Rice protein-binding microarrays: a tool to detect cis-acting elements near promoter regions in rice”.

In all, about 39,000 sequences were measured (“fluorescence intensity (a.u.)”: median about 4,300, highest 2% from about 39,000 on). This excerpt belongs to a sample that is enriched for the highest values.

The test has as its target T1, OsSMF1 (Oryza sativa, UniProt Q6ZLB0 1-436).
T1 sequence: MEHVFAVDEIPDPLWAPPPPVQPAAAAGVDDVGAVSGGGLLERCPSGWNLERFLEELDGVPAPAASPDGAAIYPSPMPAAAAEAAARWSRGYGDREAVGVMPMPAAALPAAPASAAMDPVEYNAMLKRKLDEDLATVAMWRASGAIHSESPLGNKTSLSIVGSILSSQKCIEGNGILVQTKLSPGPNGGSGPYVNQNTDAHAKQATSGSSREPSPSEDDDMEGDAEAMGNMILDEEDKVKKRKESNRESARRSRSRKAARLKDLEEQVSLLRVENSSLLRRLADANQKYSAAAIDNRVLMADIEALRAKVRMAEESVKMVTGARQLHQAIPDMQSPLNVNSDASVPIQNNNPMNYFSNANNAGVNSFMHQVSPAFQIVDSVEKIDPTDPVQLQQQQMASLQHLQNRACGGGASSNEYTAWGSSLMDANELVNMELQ
In words: protein-binding microarray (RPBM); PBS, 2% BSA, 51.3 ng/ul salmon testes DNA, 50 uM zinc acetate, 200 nM TF, 25 C, 1 h; high values mean tight binding. The following applies: protein: recombinant; tags: N-terminal polyhistidine and DsRed monomer fusion (pET32a); chain copies: 2; label: CyDye5-dUTP incorporated in the synthesized complementary strand; 3' TTTTT single-stranded linker to array surface; dsDNA, one strand shown. In a few lines:
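Transcription factors, each fused N-terminally to a polyhistidine tag and DsRed, were expressed in E. coli BL21-CodonPlus and purified on Ni–NTA. A custom Agilent array was made double-stranded by primer extension with Cy5-dUTP and blocked with 2% BSA. It was incubated with 200 nM protein in PBS, 2% BSA, salmon testes DNA and 50 µM zinc acetate at 25 °C for 1 h, then washed. The binding signal is per-feature fluorescence intensity (arbitrary units) read on an Axon 4000B scanner.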
On to “TATCCAGGCGCACGACACTTGACAACTCTGTACTACGTAGCGGAGTCACCTAGTGCAG”, for which the binding signal is 38900 fluorescence intensity (a.u.).
For “CCGCCTCGCCGCGTGCCTCTGGAACAATCTGGCGCTGCCGCGGAGTCACCTAGTGCAG” the value was 3700 fluorescence intensity (a.u.); for “CCCCATCCTAGATGGAACAACCACGTCATCTCATGGGTGACGGAGTCACCTAGTGCAG”, 14800 fluorescence intensity (a.u.); for “CCCTCGCCGCCACGGCGAACCCCTCGCCGCCGCCACCGCCCGGAGTCACCTAGTGCAG”, 3570 fluorescence intensity (a.u.).
For “TTCTCAGCCAATCCCCAGCTCACACGTGCCAACTCTTCCACGGAGTCACCTAGTGCAG” the value was 7630 fluorescence intensity (a.u.).
For the sequence “CGAAATAAGTAATTTACAGGGCTTTCTCTCTCTCGCTCACCGGAGTCACCTAGTGCAG”, the binding signal was 64400 fluorescence intensity (a.u.).
Regarding “TTGTGATGTCCACGTATTCAGGATTAGACCACAGGCCCGGCGGAGTCACCTAGTGCAG”, the binding signal is 8170 fluorescence intensity (a.u.).
“ACCCACACACCCACACCCACACGTCAAAGACCCACGGTTTCGGAGTCACCTAGTGCAG”: the binding signal is 3160 fluorescence intensity (a.u.).
For “GGGAAGAGAGAAGAGACGAAACAGGGAGGAGGGGATTGGGCGGAGTCACCTAGTGCAG” the value was 3320 fluorescence intensity (a.u.).
For “ATACAAGACAAATCGATTAACATAAGATCGATATATCGCTCGGAGTCACCTAGTGCAG” the value was 24700 fluorescence intensity (a.u.); for “ACCAAATTTTAGCAATACCAAAATTTTGGCATAGTTGCCACGGAGTCACCTAGTGCAG”, 7010 fluorescence intensity (a.u.); for “ACTAAATCCTCAACCACCTCATATGTTTATGTACCATCGACGGAGTCACCTAGTGCAG”, 3510 fluorescence intensity (a.u.).
For “CCACACAGCGATAATCGAGCGGATTGGACCAAAGTACGAGCGGAGTCACCTAGTGCAG” the value was 38200 fluorescence intensity (a.u.); for “AACCACCCTCCGCCGCCGCCGCCGCTCGCCGTAGTCACCTCGGAGTCACCTAGTGCAG”, 3180 fluorescence intensity (a.u.).
Take “AGTGCCTATGTGGCGTTGACGTGGCGCTTACGTGGCAATTCGGAGTCACCTAGTGCAG”: the binding signal was 27500 fluorescence intensity (a.u.).
Then “ATGTTTAATCAACCTCTAAATCAATAAGATTAGTCATGTACGGAGTCACCTAGTGCAG”, with 3950 fluorescence intensity (a.u.); and “GCTATAATATATTGCAGCAGCAGCAGCAGTGGTGGTGGTGCGGAGTCACCTAGTGCAG”, with 3360 fluorescence intensity (a.u.); and “GTTTGAGATGTGTAATAAAGGATCGATCTTGTTGACGATCCGGAGTCACCTAGTGCAG”, with 3530 fluorescence intensity (a.u.).
For “GCAGCGCCATGAAAGCGCATGGCATGCATGCACTGCACTGCGGAGTCACCTAGTGCAG” the value was 3520 fluorescence intensity (a.u.).
With “AAATTTTAATACGTGTAGCATTGCTCCCGGTAATGTATTTCGGAGTCACCTAGTGCAG”, the binding signal is 3700 fluorescence intensity (a.u.).
For “TTCATATTTATTTGATGACGTGGCTAATCCTGGTCGGATCCGGAGTCACCTAGTGCAG” the value was 40700 fluorescence intensity (a.u.).
Then “TAGTTCTGAAGTCTGAAATCCTTGCGGTCCTTCACCGCCTCGGAGTCACCTAGTGCAG”, with 55000 fluorescence intensity (a.u.); and “ACTGCCGGTTCAACTGCTCCACGGCTCCACTCCACGCATCCGGAGTCACCTAGTGCAG”, with 43300 fluorescence intensity (a.u.).
For “GTAGCGGCTGCGGCGCTCCAGCTCCTCGGAGGCCCGGTCCCGGAGTCACCTAGTGCAG” the value was 3790 fluorescence intensity (a.u.); for “CGCGCCATCGGCACGCTGGGCCAACACGGCACGGTGGACCCGGAGTCACCTAGTGCAG”, 3820 fluorescence intensity (a.u.).
As to “CCGGATCGAATTGCCACGTAAGCGTCACGTCACTGCCACACGGAGTCACCTAGTGCAG”, the binding signal was 17100 fluorescence intensity (a.u.).
Then “GAGAATGATGTATGCACGCAGATGACATGGTATGATGAACCGGAGTCACCTAGTGCAG”, with 4370 fluorescence intensity (a.u.); and “GAGTTAGCAGTGTTGACCACGGTCAAGGTGCCACGTCATCCGGAGTCACCTAGTGCAG”, with 43000 fluorescence intensity (a.u.); and “CGCCCAGGACGTCATGCCGGAGCTGGCCATGGTCACCGCGCGGAGTCACCTAGTGCAG”, with 4070 fluorescence intensity (a.u.).
For the sequence “GCCTCTCCTCAAGCGGTGGAGAGCGCGGACGTGGACGTGCCGGAGTCACCTAGTGCAG”, the binding signal is 6520 fluorescence intensity (a.u.).
For “TCTAAGACTGAACTTTCCTGTATACATATATTTTGAAAAGCGGAGTCACCTAGTGCAG” the value was 24600 fluorescence intensity (a.u.); for “AGTGCTTTATTTTGCTGATTCATTGTTAAAATTGCCTCTACGGAGTCACCTAGTGCAG”, 5500 fluorescence intensity (a.u.).
For “TTCCATCCAGAGTGCGTCACGAACGCGCCAGTCGCCCGGTCGGAGTCACCTAGTGCAG” the value was 3990 fluorescence intensity (a.u.); for “TTTCGGTCATGAAAACTCAGGACCAAATTTCATCCAAATACGGAGTCACCTAGTGCAG”, 29300 fluorescence intensity (a.u.).
For “ATTTATCATTATTAACTAATAATAACATTGATGTAATTAACGGAGTCACCTAGTGCAG” the value was 3400 fluorescence intensity (a.u.); for “GAATCTACTGGGCATTTCGTCAAACAGCTCATCTGCGCCCCGGAGTCACCTAGTGCAG”, 3590 fluorescence intensity (a.u.).
Regarding “GTGTGAGGTTCATGCTGGGCGGTGACGCGACGGCGGAGACCGGAGTCACCTAGTGCAG”, the binding signal was 6730 fluorescence intensity (a.u.).
For “CAGGCCAGAACAACTGCTCGGCCCGATAGGAGGGCCTACTCGGAGTCACCTAGTGCAG” the value was 55800 fluorescence intensity (a.u.); for “CCAATATATAATTGCCACGTCATCGCCGCGTCAATGCCACCGGAGTCACCTAGTGCAG”, 28100 fluorescence intensity (a.u.).
For “CTTGTGGCCCATTAATGGCTCGCGTCGGCCTAATTTTGTGCGGAGTCACCTAGTGCAG” the value was 4450 fluorescence intensity (a.u.); for “GCCGAAACGCGAAGTGACAGTGACAAGGGAAGGACGGCCCCGGAGTCACCTAGTGCAG”, 3220 fluorescence intensity (a.u.); for “GAGTTGTCAAGGGATGTCATCCCGACGTCAACACGATGGCCGGAGTCACCTAGTGCAG”, 4620 fluorescence intensity (a.u.).
Regarding “TGGTTCAAAATGTAAACATTAGTTAAATGGTGATCCAAAGCGGAGTCACCTAGTGCAG”, the binding signal was 49900 fluorescence intensity (a.u.).
Take “CAATAAACCGGTGGTTGGACCGGTCCAACCAATAAACCAGCGGAGTCACCTAGTGCAG”: the binding signal is 43900 fluorescence intensity (a.u.).
For “ATCGTCGCGGGGCCGCCGACGGCGCGCGGTGTGGCCGACGCGGAGTCACCTAGTGCAG” the value was 6480 fluorescence intensity (a.u.); for “GATGTGCGATAGCAGAATGGTGCTAAGTGAGTCACATCGTCGGAGTCACCTAGTGCAG”, 3970 fluorescence intensity (a.u.).
On to “GGGTCATATAGAGACGACGATCAAATTTACCTTATTTTAACGGAGTCACCTAGTGCAG”, for which the binding signal is 3240 fluorescence intensity (a.u.).
As for “TCTCCTCTCGCTCTCGCCATCTCGCCGCCGGCCTCCTCCACGGAGTCACCTAGTGCAG”, the binding signal is 3240 fluorescence intensity (a.u.).
For “GAGAGAAGAGGGGAAAAGAGAGAGGAGTTTGATGACGTGGCGGAGTCACCTAGTGCAG” the value was 39300 fluorescence intensity (a.u.); for “GCAGCCATTTACGCTTTCCACGTCAGTGCATGATGGAGTACGGAGTCACCTAGTGCAG”, 16800 fluorescence intensity (a.u.).
“GTTCAGCTATCAAAGTCCCTGAATAGTTTAGATTTACATTCGGAGTCACCTAGTGCAG”: the binding signal was 14100 fluorescence intensity (a.u.).
For “TGGCATTGACGTGGCGCTTACGTGGCATTATATCTTGAAACGGAGTCACCTAGTGCAG” the value was 33400 fluorescence intensity (a.u.).
Then “TCCGGAGAGTTGACGCAGCGTCAACCGGGTCCGTCGTTCTCGGAGTCACCTAGTGCAG”, with 3800 fluorescence intensity (a.u.); and “ATGCACACACATACAACGAAAACCAGAGATCAACAGGTGCCGGAGTCACCTAGTGCAG”, with 45100 fluorescence intensity (a.u.); and “TTGTTCTGTCGATCCATCGGTATCCTGGTCAATTGGCAAGCGGAGTCACCTAGTGCAG”, with 3160 fluorescence intensity (a.u.).
